NPC1 prom act: NPC1 promoter activation. Huh7 NPC1 promoter luciferase reporter, 24 h. Potency, µM (titrated, usually from 9.22 µM), without a hit: at the top dose activation, actives largely listed as activators. hit rate 2.4% among 320,000; note: % of control where 0% means no effect; nearly all actives have a fitted effect of over 60% in size
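Huh7 cells stably carrying NPC1 promoter–luciferase, plated in Opti-MEM with 10% FBS for 2 h, were exposed to compound in DMSO for 24 h at 37 °C; luciferase reagent was added for 10 min and luminescence read.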
SMN2 splice up: increases expression of the SMN2 splice variant; HEK293 SMN2-luciferase splicing reporter, luminescence, 30-36 h; Potency, µM (highest dose often 46.1 µM), inactives show at the highest dose activity change, positive = activation, hits mostly activators; hit rate 2.8% among 210,000; note: % of control where 0% means no effect; nearly all actives have a fitted effect of over 55% in size
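HEK293 cells carry an SMN2 […]–luciferase reporter in which exon 7 inclusion puts luciferase in frame. Cells were plated 10-12 h before compound addition, then incubated 30-36 h at 37C. ONE-Glo luminescence was read; sodium butyrate at 4.5 mM final served as control.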
ELG1 genotoxic: genotoxicity induction in ELG1-luciferase HEK293T cells; Potency, µM (series often up to 46 µM), without a hit: top-dose activity change, positive = activation, most hits filed as activators; hit rate 1.3% among 330,000; HEK293T ELG1-luciferase reporter, luminescence, 16 h; note: % of control where 0% means no effect; nearly all actives have a fitted effect of over 60% in size
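Screening used a luciferase reporter fused to human ELG1 in HEK293T cells. Luminescence was read on a CCD plate imager after 16 hr exposure and 30 min ONE-Glo incubation.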
Rab9 prom act: activates the Rab9 promoter; Huh7 Rab9 promoter-luciferase reporter, luminescence, 24 h; Potency, µM (doses to about 9.22 µM), for the others: at the highest dose activation, negative = inhibition, actives largely listed as activators; hit rate 2.8% among 320,000; AID 485297; note: % of control where 0% means no effect; nearly all actives have a fitted effect of over 60% in size
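Measured in stably transfected Huh7 cells bearing a Rab9 promoter–luciferase construct: 24 h compound treatment at 37 °C, followed by luminescence detection.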
ELG1 repair inh: ELG1-dependent DNA repair inhibition; AID 504467; HEK293T ELG1-luciferase reporter, luminescence, 16 h; DNA damage induced by 5-fluorouridine; hit rate 2.3% among 330,000; Potency, µM (series often up to 46.1 µM), for the others: at the highest dose activity change, negative = inhibition, actives largely listed as inhibitors; note: % is set by controls: 0 for no effect and ±100 for the full control effect; nearly all actives have a fitted effect of over 55% in size
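DMSO vehicle served as the neutral condition. Each well held 2,000 cells given 5-fluorouridine plus compound; after 16 hr at 37 °C/5% CO2, ONE-Glo was added and luciferase measured 30 min later.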
FLuc modulator: inhibits or activates purified firefly luciferase, miR-21 counter-screen. hit rate 6.9% among 360,000. purified FLuc, Km substrates, luminescence inhibition. Potency, µM (top dose mostly 57.5 µM), without a hit: top-dose activity change, negative = inhibition, hits mostly inhibitors. P08659;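 note: plate controls were vehicle for no effect and reference inhibitor for full effect; nearly all actives have a fitted effect of over 55% in size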
Target sequence (P08659 whole entry, looked up): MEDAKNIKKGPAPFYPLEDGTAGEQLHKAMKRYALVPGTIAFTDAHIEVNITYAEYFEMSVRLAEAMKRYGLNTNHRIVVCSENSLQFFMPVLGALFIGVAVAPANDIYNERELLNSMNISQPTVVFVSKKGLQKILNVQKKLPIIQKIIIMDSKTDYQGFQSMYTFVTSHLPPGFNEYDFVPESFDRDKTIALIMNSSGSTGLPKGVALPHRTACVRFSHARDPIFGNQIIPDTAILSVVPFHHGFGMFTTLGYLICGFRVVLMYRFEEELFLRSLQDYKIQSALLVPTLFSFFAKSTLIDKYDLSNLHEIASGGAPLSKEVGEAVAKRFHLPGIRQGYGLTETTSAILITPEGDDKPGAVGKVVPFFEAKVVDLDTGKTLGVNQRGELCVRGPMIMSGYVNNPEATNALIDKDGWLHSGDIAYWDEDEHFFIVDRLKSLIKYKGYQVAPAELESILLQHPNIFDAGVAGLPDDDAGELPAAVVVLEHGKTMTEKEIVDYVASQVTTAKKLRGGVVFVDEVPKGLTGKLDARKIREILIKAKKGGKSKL
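Purified P. pyralis luciferase (10nM final) with 10uM D-luciferin and 10uM ATP (Km levels) in 50mM Tris acetate pH 7.5, 10mM Mg acetate, 0.01% Tween-20, 0.05% BSA; qHTS 6-point titration, ~60 µM downward; luminescence read.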
Active calls of the source: *; ? = inconclusive; . = no result shown; [ ] = dose if it differs, or a comment. Hits are enriched below; roughly 9.3% of the tested compounds scored in any of these assays. Calls come from the whole dose curve; as a rule, active = well fitted curve in the direction sought with a large enough effect; inconclusive = small, poorly fitted or top-dose-only effect, or another doubt; inactive = no such curve, though single readings can be large; an effect the other way counts as inactive or inconclusive. Potency is the fitted concentration of half-maximal effect.

SMILES	NPC1 prom act	SMN2 splice up	ELG1 genotoxic	Rab9 prom act	ELG1 repair inh	FLuc modulator
CCCCNc1ncnc2c1cnn2-c1ccc(C)cc1C	-1%	-28%	14%	-7%	-1%	-19%
Nc1cc(C2CCCC2)nn1-c1ccccc1	2.2µM*	20µM*	?	?	?	15µM*
COc1cc(/C=N/Nc2ccc(C(=O)O)cc2)cc(OC)c1OC	1.6µM*	.	16µM*	2µM*	?	11µM*
Cc1cccc(Sc2nc(-c3ccccc3)ncc2C(=O)O)c1	-3%	-19%	-2%	-7%	?	?
Cc1nc2ccc(C(=O)OCc3nnc(-c4ccccc4)o3)cc2nc1C	-2%	.	-1%	1%	3%	-15%
NNC(=O)C(=O)/C=C1\NC2(CCCC2)Cc2ccccc21	-1%	.	-2%	-1%	?	1%
COc1ccc(-c2nc(CSCC(=O)N3CCN(c4ccccc4F)CC3)c(C)o2)cc1	.	-65%	.	.	.	-18%
COc1ccc(NC(=O)CN2C(=O)NC(C)(c3ccc4c(c3)OCCO4)C2=O)cc1S(N)(=O)=O (stereo unspecified)	.	.	1%	.	12%	.
CC(Sc1nnc(-c2ccncc2)n1C)C(=O)Nc1ccc(N2CCOCC2)cc1 (stereo unspecified)	1%	.	1%	-3%	26%	-18%
O=C(N=Nc1c(O)[nH]c2ccc(F)cc12)C1COc2ccccc2O1 (stereo unspecified)	2%	.	2%	-12%	-4%	4%
Fc1ccccc1-c1nc(-c2ccccc2)no1	3.5µM*	11µM*	?	2.8µM*	?	0.6µM*
c1cc2c(cc1Nc1nc(-c3ccc4c(c3)OCO4)cs1)OCCO2	3.2µM*	4µM*	?	2.8µM*	?	4.3µM*
COc1ccc2nc(SCC(=O)N3CCCCCC3)c(C#N)cc2c1	19%	6%	0%	27%	0%	?
Cc1cccc(CNc2ncnc3ccc(-c4c(C)noc4C)cc23)c1	.	5.6µM*	.	.	.	.
CCOC(=O)N1CCN(C(=O)CSCC(=O)Nc2nc(-c3cccs3)cs2)CC1	-1%	-34%	-2%	3%	26µM*	-16%
O=C(CN1C(=O)C2CC=CCC2C1=O)Nc1ccc(OC(F)(F)F)cc1 (stereo unspecified)	-3%	.	0%	-1%	23%	1%
O=c1[nH][nH]cc1C=Nc1ccc(Cl)cc1Cl	-4%	-4%	9%	-2%	1%	7.6µM*
COc1ccc(N2CCN(c3ncccc3C#N)CC2)cc1	-4%	-10%	-1%	2%	2%	-1%
CCOc1ccc(/C=N/Nc2ccccn2)cc1OC	?	14µM*	21µM*	2.8µM*	?	5.4µM*
CCc1ccc(-c2cc(N)n(-c3ccccc3)n2)cc1	0.56µM*	5µM*	2.6µM*	1.3µM*	?	1.7µM*
Cc1cc(O)c(/C=N/OCc2ccc(Cl)cc2Cl)c(=O)o1	-1%	-11%	-6%	-2%	-15%	?
O=C(/C=C/c1ccc(O)c(O)c1)c1ccccc1O	0%	.	?	-18%	?	8.5µM*
Cc1cccc(C)c1NC(=O)c1ccc2c(c1)CCN2S(C)(=O)=O	0%	.	-4%	-15%	-15%	5%
CCCNC(=O)CSc1cn(CC(=O)N2CCCCCC2)c2ccccc12	.	.	.	.	.	-7%
COc1ccc(C(=O)NCC2OCCc3ccccc32)cc1 (stereo unspecified)	29%	-18%	7%	17%	?	15µM*
SMILES	NPC1 prom act	SMN2 splice up	ELG1 genotoxic	Rab9 prom act	ELG1 repair inh	FLuc modulator
COCC(=O)N(CCc1ccc(OC)c(OC)c1)Cc1cc2cc(C)ccc2nc1Cl	-3%	-45%	-11%	-10%	16µM*	-7%
Cc1ccc2nc(-c3ccc(NC(=O)CN(c4ccccc4C)S(C)(=O)=O)cc3)sc2c1	?	11µM*	?	3.2µM*	?	2.4µM*
COc1ccc(-c2nnc(SCc3c(C)noc3C)o2)cc1	17%	-11%	1%	0%	?	19µM*
O=C(Nc1cccc(C(=O)NC2CCCC2)c1)c1ccccc1	-5%	.	-3%	4%	-2%	-4%
O=C(NC1CC1)c1ccc(NS(=O)(=O)c2ccc(F)cc2)cc1	-6%	.	1%	-2%	25%	-2%
Cc1cccc(NC(=O)c2cccc(C(=O)Nc3cccc(C)n3)c2)n1	2%	.	1%	1%	-10%	-19%
CCOc1ccc2nc(N3CCC(C(=O)NCCCN4CCOCC4)CC3)sc2c1	?	.	?	3.5µM*	?	8.5µM*
C[C@H](NC(=O)c1ccccc1)C(=O)N1CCN(Cc2ccc3c(c2)OCO3)CC1	.	.	0%	.	1%	.
c1csc(-c2nc(CN3CCSCC3)cs2)c1	?	.	2.6µM*	0.4µM*	?	2.4µM*
CCc1nn2c(=O)c(S(=O)(=O)Nc3ccc(OC)c(Cl)c3)c(C)nc2s1	.	-11%	.	.	.	-9%
Cc1cc(C(=O)Nc2ccc(Cl)cc2)n(-c2ccccc2)n1	1%	.	5%	1%	14%	-20%
CCOCCCNC(=O)c1ccc(N2CC3CC(C2)c2cccc(=O)n2C3)c(NC(=O)Nc2cccc(OC)c2)c1 (stereo unspecified)	0%	.	-1%[9.26 µM]	2%	?	-2%
Cc1nn(-c2ccccn2)c2c1C(c1ccccc1Cl)C1=C(N2)c2ccccc2C1=O (stereo unspecified)	-7%	-28%	-13%	-9%	21µM*	4%
CCC(=O)Nc1ccc2oc(-c3cccnc3)nc2c1	?	.	?	3.5µM*	?	17µM*
Cn1c(SCC(=O)c2ccccc2)nnc1-c1cccs1	3.2µM*	.	?	2.8µM*	?	12µM*
O=C(COC(=O)c1cccs1)c1ccc2ccccc2c1	?	-20%	?	28%	?	1.7µM*
Cc1cc2ccccc2n2c(SCC(=O)N3CCc4ccccc4C3)nnc12	-1%	-9%	-2%	-8%	?	0%
COc1ccc(C)cc1NC(=O)CCNS(=O)(=O)c1ccc2c(c1)CC(C)N2C(C)=O (stereo unspecified)	1%	.	-1%	-5%	-4%	5%

Assay outcomes as filed in PubChem.
